A short description of the assay: NALP1 inflammasome inhibitors in reconstituted yeast, colorimetric, S. cerevisiae, triplicate retest (AID 2071). The conditions noted are these: S. cerevisiae NALP1/ASC/caspase-1 growth, X-gal OD620, 72 h, stronger effect = higher value.

Each structure is given as a SMILES string. Out of some 280,000 compounds screened, about 1,700 (0.61%) were called active. Cut-off read from the data, not from the text of the source: active = inhibition mostly above about 24% (no sharp cut-off); inactive = mostly below about 32%. This excerpt belongs to a sample that is enriched for actives.

For orientation: inhibition means the change of the read-out against control, counted positive when it falls. Consider `CCc1noc(C)c1C(=O)N1CCCC(N2CCN(c3ccc(F)cc3)CC2)C1` (centres undefined), for which the inhibition (at 10 µM unless noted) is 15% (inactive).
As for `CCOc1ccc(-n2c(SCC(N)=O)nnc2-c2ccco2)cc1`, the inhibition (at 10 µM unless noted) was 7.9% (inactive).
With `Oc1c(Cl)cc(Cl)c(Cl)c1Cc1c(O)c(Cl)cc(Cl)c1Cl`, the inhibition was 121% (active) (at 10 µM) and 100% (triplicate retest, at 20 µM).
In the case of `Cc1cc(S(=O)(=O)NCC(C)C)ccc1OCC(=O)NC1CC1`, the inhibition (at 10 µM unless noted) was 13.3% (inactive).
Same read-out and setting: to `COc1ccc(NC(=O)C2CCN(S(=O)(=O)c3ccc4[nH]c(=O)oc4c3)CC2)c(OC)c1` belongs -45% (inactive); to `Cn1c(=O)oc2cc(S(=O)(=O)N3CCC(C(=O)Nc4ccc(OC(F)(F)F)cc4)CC3)ccc21`, 22.5% (active); to `Cc1ccc2nc(NC(=O)C3CCN(S(=O)(=O)c4ccc5c(c4)oc(=O)n5C)CC3)sc2c1`, 0.1% (inactive).
As to `COCCCNC(=S)N(CCN(C)C)Cc1cc2cc3c(cc2[nH]c1=O)OCCO3`, where the note is “at 10 µM unless noted”, the inhibition is 8.7% (inactive).
For the compound `COc1ccc(C(=O)Nc2ccnn2C2CCN(Cc3ccncc3)CC2)cc1`, the inhibition (at 10 µM unless noted) was 14.9% (inactive).
On the same count and under the same terms, as for `COc1cc2[nH]c(=O)n(CCC(=O)NC3CCN(Cc4ccccc4)CC3)c(=O)c2cc1OC`, the figure is 15.6% (inactive); as for `COc1cc2[nH]c(=O)n(Cc3ccc(C(=O)NC4CCN(Cc5ccccc5)CC4)cc3)c(=O)c2cc1OC`, 36.6% (active); as for `COc1cc(C(=O)NC2CCN(Cc3ccccc3)CC2)cc(Cl)c1OC(C)C`, 19.9% (inactive).
Consider `O=C(N/N=C\C1CC=CCC1)c1ccc(Br)o1` (centres undefined), for which, under “at 10 µM unless noted”, the inhibition is 11.4% (inactive).
With `CCCn1c(C2CCCN2c2nc(-c3ccc(OC)cc3)cs2)nc2ccccc21` (centres undefined), where the note is “at 10 µM unless noted”, the inhibition is 21.7% (inactive).
Turning to `Oc1ccc(N=Nc2nccs2)c(O)c1`, the inhibition (at 10 µM unless noted) was 8.1% (inactive).
Take `Oc1ccc(N=Cc2c(O)ccc3ccccc23)cc1`: where the note is “at 10 µM unless noted”, the inhibition is -1.8% (inactive).
For `Oc1ccc2ccccc2c1N=Nc1nccs1`, the inhibition (at 10 µM unless noted) was 59.8% (active).
Turning to `O=C(NCCNc1ccc([N+](=O)[O-])cc1Cl)c1ccccc1F`, the inhibition (at 10 µM unless noted) is 29.5% (inactive).
`COc1ccccc1C1=Nc2cccc3cccc(c23)N1`: the inhibition (at 10 µM unless noted) was 9.5% (inactive).
Consider `c1ccc(C2=Nc3cccc4cccc(c34)N2)cc1`, for which the inhibition (at 10 µM unless noted) is 47.7% (active).
Still for that read-out and setting: to `Fc1ccccc1N=C1Nc2cccc3cccc1c23` belongs -0.1% (inactive); to `O=C(c1noc2c1CCCC2)N1CCc2ccccc2C1`, 3.2% (inactive); to `COc1ccc(N2CCN(C(=O)c3ccccc3NC(=O)C3=C(C)OCCS3)CC2)cc1`, 13.7% (inactive).
In the case of `COc1cc(-c2c(-c3ccc4c(c3)OCO4)noc2C)ccc1F`, the inhibition (at 10 µM unless noted) is 3.9% (inactive).
As for `CCCC(=O)N1CCc2[nH]c3ccccc3c2C1`, the inhibition (at 10 µM unless noted) is 12.2% (inactive).
As for `Fc1ccc(NC(=S)N2CCc3[nH]c4ccccc4c3C2)cc1`, under “at 10 µM unless noted”, the inhibition was -2.7% (inactive).
On to `C=CCNC(=S)N1CCc2[nH]c3ccccc3c2C1`, for which the inhibition (at 10 µM unless noted) is 36.9% (active).
On to `Cc1ccnc(N2C(=O)c3ccc([N+](=O)[O-])cc3C2=O)c1`, for which, under “at 10 µM unless noted”, the inhibition is 4.8% (inactive).
For the compound `O=C(NCc1ccccc1)C1=C[C@@H](c2ccc(C(F)(F)F)cc2)C[C@@H](OCc2ccc(CO)cc2)O1`, the inhibition (at 10 µM unless noted) is -7.3% (inactive).
Take `O=C(C1=C[C@H](C2CC2)C[C@H](OCc2ccc(CO)cc2)O1)N1CCN(Cc2ccccc2)CC1`: the inhibition (at 10 µM unless noted) is -5.8% (inactive).
Take `O=C(C1=C[C@H](c2ccc(C(F)(F)F)cc2)C[C@H](OCc2ccc(CO)cc2)O1)N1CCN(Cc2ccccc2)CC1`: the inhibition (at 10 µM unless noted) is 26.9% (active).
As to `CCN1C(=NCC(C)C)N[C@@H](CCc2ccccc2)[C@H](C(=O)NCC(C)C)[C@H]1C`, the inhibition (at 10 µM unless noted) was -12.1% (inactive).
Regarding `CCC(CC)c1nnc(NC(=O)C2CCN(C(=O)c3ccco3)CC2)s1`, the inhibition (at 10 µM unless noted) was -1% (inactive).
For `CC(=O)N1CCN(CC(C)(C)NS(=O)(=O)c2ccc(C)cc2)CC1`, the inhibition (at 10 µM unless noted) is -1% (inactive).
Still for that read-out and setting: as for `COc1ccc(NC(=O)c2sc3nc(C)nc(N4CCN(c5ccccn5)CC4)c3c2C)c(OC)c1`, the figure is -10.9% (inactive).
Turning to `CC1(C)CCSC(/C=C/c2ccccc2)=N1`, the inhibition (at 10 µM) was 53.2% (active) and the inhibition (triplicate retest, at 20 µM) worked out at 102%.
`CN(C)CCOC1c2ccccc2-c2ccccc21`: the inhibition (at 10 µM unless noted) was 6% (inactive).
Same read-out and setting: to `CCCCCCCCCCOC(=O)Cn1c(COc2ccc(C)cc2)[n+](C)c2ccccc21` belongs 24.8% (active).
Regarding `CCCCOC(=O)Cn1c(=N)n(CCN(CC)CC)c2ccccc21`, the inhibition (at 10 µM unless noted) is 2.6% (inactive).
On to `CCCCOC(=O)Cn1c(=O)n(CC(=O)OCCCC)c2cc(C)ccc21`, for which the inhibition (at 10 µM unless noted) is -1% (inactive).
As for `Cc1ccc(OCc2nc3ccccc3n2C)cc1`, the inhibition (at 10 µM unless noted) is 33.1% (inactive).
Take `COc1cccc(OCC(=O)Nc2ccccc2C(N)=O)c1`: for the setting “at 10 µM unless noted”, the inhibition was 1.7% (inactive).
Regarding `CCCCCCCCCCOC(=O)Cn1c(COc2cccc(OC)c2)[n+](C)c2ccccc21`, the inhibition (at 10 µM unless noted) is 36.3% (active).
Still for that read-out and setting: to `O=C(Nc1cccc([N+](=O)[O-])c1)N1CCc2ccccc2C1` belongs 7.7% (inactive); to `Oc1c(Cl)cc(Cl)cc1/C=N/c1ncn[nH]1`, 15.3% (inactive).
Consider `CC/C(=N\NC(=O)c1c(C)nc2ccccn12)c1ccc(Cl)cc1`, for which the inhibition (at 10 µM unless noted) was 8.5% (inactive).
The same measure, in the same setting: to `CCOc1ccc(N(CC(=O)NCCOc2ccccc2OC)S(=O)(=O)c2ccccc2)cc1` belongs 3% (inactive).

Values taken from PubChem BioAssay AID2071 (Sanford-Burnham Center for Chemical Genomics, 2009).
